Rows were chosen to be rich in hits. Some 1.1% of all compounds tested hit in one or more screens of this group.
GalR3 antag = GalR3 antagonists in HEK293 cells, primary screen, cell-based, fluorescence readout. Galanin receptor type 3 (Homo sapiens), O60755. HEK293 GalR3-CNG cAMP membrane potential fluorescence; galR3 body fused to GalR1 C-terminus. inhibition, % at 3 µM. actives 0.44% (n = 360,000). AID 651719, 2012;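 active = inhibition above the screen-wide average plus 3 SD, cut at about 13% in these data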;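 also: forskolin and galanin both at EC90 stimulate the cells; cAMP rise reported by CNG channel membrane potential dye signal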
SRC1 inh = SRC1 coactivator transcriptional activity inhibitors, primary screen, cell-based, luminescence | Nuclear receptor coactivator 1 (Homo sapiens), Q15788 | actives 0.12% (n = 360,000) | HEK293 GAL4-SRC1 luciferase reporter | inhibition, % at 3.6 µM | AID 588354, 2011;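 active = inhibition above the campaign mean plus 3 SD, with each screening campaign given its own cutoff, cut at about 60% in these data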
Target sequence (Q15788 whole entry, looked up, the tested form may be a part): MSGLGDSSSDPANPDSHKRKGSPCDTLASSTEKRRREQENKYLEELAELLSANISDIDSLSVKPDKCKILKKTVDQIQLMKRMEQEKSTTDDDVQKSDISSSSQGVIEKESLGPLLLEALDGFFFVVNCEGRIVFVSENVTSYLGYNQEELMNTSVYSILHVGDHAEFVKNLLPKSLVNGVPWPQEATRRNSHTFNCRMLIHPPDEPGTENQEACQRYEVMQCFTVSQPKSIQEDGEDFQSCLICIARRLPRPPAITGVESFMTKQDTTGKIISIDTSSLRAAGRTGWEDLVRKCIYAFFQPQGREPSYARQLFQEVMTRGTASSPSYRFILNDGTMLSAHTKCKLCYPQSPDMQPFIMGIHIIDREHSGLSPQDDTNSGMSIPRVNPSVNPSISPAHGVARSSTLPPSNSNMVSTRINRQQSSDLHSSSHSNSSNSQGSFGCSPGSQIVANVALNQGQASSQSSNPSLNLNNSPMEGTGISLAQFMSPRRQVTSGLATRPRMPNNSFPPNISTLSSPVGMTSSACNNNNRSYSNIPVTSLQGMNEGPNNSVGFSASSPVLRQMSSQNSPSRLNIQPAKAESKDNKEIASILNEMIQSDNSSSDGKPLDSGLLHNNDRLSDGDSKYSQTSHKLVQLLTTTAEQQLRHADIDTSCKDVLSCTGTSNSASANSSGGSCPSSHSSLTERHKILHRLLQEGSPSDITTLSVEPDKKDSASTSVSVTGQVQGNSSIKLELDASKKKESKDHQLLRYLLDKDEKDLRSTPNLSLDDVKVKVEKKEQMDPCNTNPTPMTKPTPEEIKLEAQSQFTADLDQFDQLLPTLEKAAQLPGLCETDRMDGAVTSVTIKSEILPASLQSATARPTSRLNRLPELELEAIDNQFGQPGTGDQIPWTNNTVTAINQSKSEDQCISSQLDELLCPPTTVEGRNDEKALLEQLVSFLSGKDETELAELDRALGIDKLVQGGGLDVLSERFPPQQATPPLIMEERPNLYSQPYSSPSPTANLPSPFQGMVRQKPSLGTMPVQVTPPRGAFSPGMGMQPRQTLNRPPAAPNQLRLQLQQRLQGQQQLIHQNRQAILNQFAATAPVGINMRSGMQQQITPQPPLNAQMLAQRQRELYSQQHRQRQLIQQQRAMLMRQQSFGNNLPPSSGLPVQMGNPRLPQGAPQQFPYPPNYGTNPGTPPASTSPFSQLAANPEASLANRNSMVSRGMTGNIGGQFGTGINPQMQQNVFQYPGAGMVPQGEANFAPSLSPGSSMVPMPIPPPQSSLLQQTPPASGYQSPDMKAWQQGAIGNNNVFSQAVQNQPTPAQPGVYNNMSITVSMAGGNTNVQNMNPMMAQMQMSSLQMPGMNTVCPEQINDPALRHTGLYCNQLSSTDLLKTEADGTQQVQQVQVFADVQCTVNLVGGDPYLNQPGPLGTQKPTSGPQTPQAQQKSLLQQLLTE
NCOA2 inhibitor = inhibition of GAL4-SRC2 driven luciferase reporter, primary screen, SRC2 inhibitor project, cell-based, luminescence. Nuclear receptor coactivator 2 (Homo sapiens), Q15596. HEK293 GAL4-SRC2 luciferase reporter. inhibition, % at 9 µM. actives 0.17% (n = 370,000);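 active = inhibition above the mean inhibition of all tested compounds plus 3 SD, set per campaign, cut at about 52% in these data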
NCOA3 inh = SRC3 coactivator transcriptional activity inhibitors, primary screen, cell-based, luminescence | HEK293 GAL4-SRC3 luciferase reporter | inhibition, % at 3.6 µM | actives 0.17% (n = 360,000) | AID 588352, 2011;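 active = inhibition above a per-campaign cutoff, the mean of all compounds plus 3 SD, cut at about 60% in these data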;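 also: higher means less SRC3-driven luciferase light from the GAL4 reporter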
LRH-1 inv ag = LRH-1 (NR5A2) inverse agonists, primary screen, cell-based, luminescence, HEK293T, StAR-luciferase reporter. Nuclear receptor subfamily 5 group A member 2 (Homo sapiens), O00482. LRH-1 transfected, 24 h. inhibition, % at 3.6 µM. actives 0.13% (n = 360,000);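 active = inhibition above the mean inhibition of all tested compounds plus 3 SD, cut at about 73% in these data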
COUP-TFII inh = NR2F2 transcriptional activity inhibitors, primary screen, cell-based, luciferase reporter, HEK293T, luminescence. COUP transcription factor 2 (Homo sapiens), P24468. HEK293T NGFI-A luciferase reporter. inhibition, % at 8.6 µM. actives 0.7% (n = 370,000);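 active = inhibition above a per-plate cutoff, mean inhibition of test wells between control levels plus 3 SD, cut at about 38% in these data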;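 also: cells cotransfected with COUP-TFII expression vector driving the NGFI-A reporter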
Gal4-VP16 ctr = Gal4-VP16 luciferase reporter inhibitors, counter-screen for COUP-TFII antagonist project, cell-based, luminescence, HEK293; actives 25% (n = 2,500); inhibition, % at 8.5 µM; shares compounds with COUP-TFII inh; in the data active = inhibition above about 13%
NR2F2 inh conf = NR2F2 transcriptional activity inhibitors, confirmation, cell-based, luciferase reporter, HEK293, triplicate; shares compounds with COUP-TFII inh; HEK293 NGFI-A luciferase reporter, luminescence; inhibition, % at 8.5 µM; actives 45% (n = 2,500); AID 687008, 2013;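 active = mean inhibition over three repeats above a set limit taken from the earlier primary screen, cut at about 38% in these data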
Hits are given with their value; - = inactive; . = no result given.

SMILES	GalR3 antag	SRC1 inh	NCOA2 inhibitor	NCOA3 inh	LRH-1 inv ag	COUP-TFII inh	Gal4-VP16 ctr	NR2F2 inh conf
Cc1ccc(C(=O)Nc2sc(C)c(-c3ccccc3)c2C(N)=O)cc1[N+](=O)[O-]	-	-	-	-	-	56.3	26.7	84.2
CCCc1cc(-c2[nH]ncc2-c2ccc3c(c2)OCCCO3)c(O)cc1OC	-	.	-	.	.	-	.	.
CN(C(=O)CN1CCN(c2cc(-c3ccc(-c4ccccc4)cc3)ncn2)CC1)c1ccccc1	-	-	-	-	-	53.8	-	-
COc1ccc(-c2coc3c(C(=O)NCc4ccc(F)c(F)c4)cccc23)c(C)c1	-	-	-	-	-	47.2	-	-
COCCN=C1NN=C(c2cc(C)n(CC3CCCO3)c2C)CS1 (stereo unspecified)	-	-	-	-	-	-	.	.
CC(C)(C)c1ccc(OCCCN2CCC(C(O)(c3ccccc3)c3ccccc3)CC2)cc1	.	.	-	.	.	-	.	.
NC1=C(Br)C(=O)c2ncccc2C1=O	-	83	75	88	95	81	92	93
CC(=O)OCCN1c2ccccc2Sc2cnccc21	-	-	-	-	-	37	-	-
COCC(=O)N(c1ccc(C(C)(C)C)cc1)C(C(=O)NC(C)(C)C)c1cccnc1 (stereo unspecified)	.	.	.	.	.	-	.	.
Cc1nn(CCC(=O)NNC(=O)Nc2ccc(Cl)cc2)c(C)c1[N+](=O)[O-]	.	.	-	.	.	-	.	.
O=C(O)c1cccc(CSc2nnc(COc3ccccc3)o2)c1	-	-	-	-	-	41	35	-
O=S1(=O)c2cc(Cl)ccc2N2CCC[C@@H]2CN1Cc1ccc(Cl)c(Cl)c1	-	.	-	.	.	-	.	.
NS(=O)(=O)c1ccc(CCNc2nn3c(-c4cccc(OC(F)(F)F)c4)cnc3s2)cc1	-	-	-	-	-	71	14	57
CC(=O)c1c(C)[nH]c(C(=O)OCc2ccccc2)c1C	-	-	-	-	-	-	.	.
Cc1ccc2[nH]c3c(c2c1)CCCC3C(N)=O (stereo unspecified)	-	-	-	-	-	-	.	.
COc1ccc(Cl)cc1NS(=O)(=O)c1cccc(C(=O)NC2CCN(Cc3ccccc3)CC2)c1	-	-	-	-	-	48	17	-
CCOC(=O)c1ccc(NC(=O)c2cccc(S(=O)(=O)N3CCOCC3)c2)cc1	-	-	-	-	-	38.2	-	-
CCOc1ccc(C(=O)Cc2ccccc2)cc1	-	-	-	-	-	-	.	.
O=C(N/N=C/c1ccc[nH]1)c1ccc(COc2cccc3cccnc23)cc1	-	-	-	69	79	73	39	89
CCC1SC(C)C/C(=N/NC(N)=O)C1C (stereo unspecified)	-	-	-	-	-	-	.	.
C=CCc1c(OC(C)=O)c2ccccc2n(C)c1=O	-	-	-	-	-	40	-	-
COCCn1c(C)cc(C(=O)COC(=O)c2cccc(O)c2)c1C	-	-	-	-	-	72.4	63.8	87.1
